# Measurements as given in PubChem BioAssay (NCI).
# This is part of a sample that, as a whole, favours compounds with a hit. Of some 83,000 tested, about 20% had one in any assay.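 Single-concentration screen, 48 h exposure, 96-well plates. Endpoint: percent growth. Below 10 = active.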 Unmarked numbers belong to inactive results. Activity calls are given as the source filed them.
# Test system: SN12C renal
# Assay: NCI-60 one-dose screen, 48 h (100 = growth as untreated, 0 = no growth, -100 = all killed)
# Conditions: 10 µM unless noted
row,Structure (SMILES),growth
1,Cc1cccc(-[n+]2noc(N)n2)c1,95.7%
2,O=C(NCc1ccccc1)c1cccc([N+](=O)[O-])c1,104%
3,C/C(Cc1ccccc1)=N\O,107%
4,CCCCCC/C=C\CCCCCCCCCc1cc(O)cc(OC)c1O,8.94% (active)
5,CC1(C)OC2C(CO)OC(n3ccc(=O)[nH]c3=O)C2O1 (stereo unspecified),90.1%
6,C/C=C/C1OCC(CC)C(CCC)O1 (stereo unspecified),99.5%
7,O=c1nc(Nc2cccc(Cl)c2)oc2cc(Cl)oc(=O)c12,86.1%
8,NC(CO)(CO)c1ccccc1,108%
9,ClCC(Cl)[C@@H]1CC2C=CC1C2 (stereo partly specified),102%
10,CN=S(=O)(OCCCCCOS(=O)(=NC)c1ccc(C)cc1)c1ccc(C)cc1 (stereo unspecified),95.1%
11,CCCCN(C=S)CCCC,97.5%
12,CCCCCCCCCc1ccc(OC(C)=O)cc1,99.6%
13,Cc1nc(C)c(C(=O)O)cc1C(=O)O,125%
14,CC(=O)N(CCCCCCN(C(C)=O)C(C)=O)C(C)=O,103% [100 µM]
15,CN1CCCN(C(c2ccccc2)c2ccc(Br)cc2)CC1 (stereo unspecified),65.4%
16,CCOc1ccc(NC(=S)N2CCC(CCCC3CCN(C(=S)Nc4ccc(OCC)cc4)CC3)CC2)cc1,95.9%
